Data from the supplement of paper PMC10037445.
In all, about 2,900 compounds were measured (“NF-kB SEAP reporter activity, fold change vs agonist alone”: median about 0.99, highest 2% from about 2.6 on). For the sample, the highest values were picked, then their nearest neighbours and some compounds at random.

Tests used:
[1] = system: RAW-Dual; test: NF-kB SEAP reporter activity, fold change vs agonist alone; higher = enhanced NF-kB activity
How it was run: (§1)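 Cytotoxic wells were those whose IncuCyte confluency was below 70% of agonist controls in both mask sets. The cells were RAW-Dual macrophages at 50,000 cells/well in DMEM on 384-well plates, dosed with 50 nL of library stock by pin tool, stimulated with a PRR agonist 1 h later, and kept at 37 °C, 5% CO2 for 20 hours. IRF and NF-κB reporter activity, as fold change over agonist-alone wells, came from supernatant read by QuantiLuc luminescence and QuantiBlue absorbance, respectively.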

[2] = system: RAW-Dual; test: NF-kB SEAP reporter activity, fold change vs agonist alone; cytotoxicity flag (confluency mask): not cytotoxic; higher = enhanced NF-kB activity
How it was run: as §1

[3] = system: RAW-Dual; test: NF-kB SEAP reporter activity, fold change vs agonist alone; cytotoxicity flag (confluency mask): cytotoxic (confluency <70% of control); higher = enhanced NF-kB activity
How it was run: as §1

[4] = agonist: ODN 1826 (TLR9) 0.5 ug/mL
[5] = agonist: Pam2CSK4 (TLR2/6) 0.1 ug/mL
[6] = agonist: Pam3CSK4 (TLR2/1) 0.1 ug/mL
[7] = library stock concentration (final ~1000-fold dilution): 10 mM, cytotoxicity flag (confluency mask): not cytotoxic, agonist: Imiquimod (TLR7) […]
[8] = library stock concentration (final ~1000-fold dilution): 10 mM, cytotoxicity flag (confluency mask): not cytotoxic, agonist: MPLA (TLR4) […]
[9] = library stock concentration (final ~1000-fold dilution): 10 mM, cytotoxicity flag (confluency mask): cytotoxic (confluency <70% of control), agonist: Imiquimod (TLR7) […]
[10] = library stock concentration (final ~1000-fold dilution): 10 mM, cytotoxicity flag (confluency mask): cytotoxic (confluency <70% of control), agonist: MPLA (TLR4) […]

Which results are given for `CCNC1(C(N)=O)CCN(c2ncnc3c2nc(-c2ccccc2Cl)n3-c2ccc(Cl)cc2)CC1.Cl`?
NF-kB SEAP reporter activity ([1]; library stock concentration (final ~1000-fold dilution): 2 mM, cytotoxicity flag (confluency mask): not cytotoxic, agonist: Imiquimod (TLR7) […]): 0.57; NF-kB SEAP reporter activity ([1]; library stock concentration (final ~1000-fold dilution): 2 mM, cytotoxicity flag (confluency mask): not cytotoxic, agonist: MPLA (TLR4) […]): 0.847

Which “NF-kB SEAP reporter activity” value ([2]; agonist: LPS (TLR4) 0.1 ug/mL) does the source give for `CCNC1(C(N)=O)CCN(c2ncnc3c2nc(-c2ccccc2Cl)n3-c2ccc(Cl)cc2)CC1.Cl` (library stock concentration (final ~1000-fold dilution): 2 mM) here?
Its value is 0.587.

What about the “NF-kB SEAP reporter activity” value [2, 4] of the same compound?
Its value is 0.493.

What about the “NF-kB SEAP reporter activity” value [2, 5] of the same compound?
The value was 0.537.

And the “NF-kB SEAP reporter activity” value [2, 6]?
The value was 0.482.

What does the source list for `COc1ccc(-c2ccc3c(N4CCOCC4C)nc(N4CCOCC4C)nc3n2)cc1CO` (stereo not drawn)?
NF-kB SEAP reporter activity [1, 7]: 1.11; NF-kB SEAP reporter activity [1, 8]: 1.53

For `COc1ccc(-c2ccc3c(N4CCOCC4C)nc(N4CCOCC4C)nc3n2)cc1CO` (stereo not drawn) (library stock concentration (final ~1000-fold dilution): 10 mM), which “NF-kB SEAP reporter activity” value ([2]; agonist: LPS (TLR4) 0.1 ug/mL) is on record?
Its value is 1.62.

And the “NF-kB SEAP reporter activity” value [2, 4]?
The value was 1.12.

And the “NF-kB SEAP reporter activity” value [2, 5]?
Its value is 0.372.

And the “NF-kB SEAP reporter activity” value [2, 6]?
Its value is 0.555.

For `Cc1cc(O)c(-c2ccc(C(C)CN(C)C)cc2)c2c1[nH]c(=O)c1sccc12.Cl.Cl` (stereo not drawn) (library stock concentration (final ~1000-fold dilution): 10 mM), which “NF-kB SEAP reporter activity” value ([3]; agonist: LPS (TLR4) 0.1 ug/mL) is on record?
Its value is 0.764.

And the “NF-kB SEAP reporter activity” value [3, 4]?
The value was 0.357.

What about the “NF-kB SEAP reporter activity” value [3, 5] of the same compound?
Its value is 0.311.

What about the “NF-kB SEAP reporter activity” value [3, 6] of the same compound?
Its value is 0.482.

For `Cc1cc(O)c(-c2ccc(C(C)CN(C)C)cc2)c2c1[nH]c(=O)c1sccc12.Cl.Cl` (stereo not drawn), which “NF-kB SEAP reporter activity” value [1, 9] is on record?
Its value is 1.2.

What about the “NF-kB SEAP reporter activity” value [1, 10] of the same compound?
Its value is 1.37.

For `CC(N)C12CC3CC(CC(C3)C1)C2.Cl` (stereo not drawn), which “NF-kB SEAP reporter activity” value [1, 8] is on record?
Its value is 1.06.

With `CC(N)C12CC3CC(CC(C3)C1)C2.Cl` (stereo not drawn) (library stock concentration (final ~1000-fold dilution): 10 mM) as the compound, how does the “NF-kB SEAP reporter activity” value ([2]; agonist: LPS (TLR4) 0.1 ug/mL) read?
The value was 1.15.

What about the “NF-kB SEAP reporter activity” value [2, 4] of the same compound?
The value was 0.619.

What about the “NF-kB SEAP reporter activity” value [2, 5] of the same compound?
Its value is 1.24.

And the “NF-kB SEAP reporter activity” value [2, 6]?
The value was 0.847.

For `O=C(Cn1nnc(-c2ccncc2)c1-c1ccccc1)Nc1ccc(-c2ccccc2)cn1` (library stock concentration (final ~1000-fold dilution): 10 mM), which “NF-kB SEAP reporter activity” value ([2]; agonist: LPS (TLR4) 0.1 ug/mL) is on record?
The value was 1.06.

What about the “NF-kB SEAP reporter activity” value [2, 4] of the same compound?
Its value is 0.623.

And the “NF-kB SEAP reporter activity” value [2, 5]?
The value was 0.34.

And the “NF-kB SEAP reporter activity” value [2, 6]?
Its value is 0.345.

`O=C(Cn1nnc(-c2ccncc2)c1-c1ccccc1)Nc1ccc(-c2ccccc2)cn1` was tested. Which “NF-kB SEAP reporter activity” value [1, 7] did it give?
Its value is 0.711.

What about the “NF-kB SEAP reporter activity” value [1, 8] of the same compound?
The value was 0.961.

With `Cc1noc(C)c1-c1cnc2c(-c3ccc(C(=O)O)cc3)cn(C(C)c3ccccn3)c2c1` (stereo not drawn) (library stock concentration (final ~1000-fold dilution): 10 mM) as the compound, how does the “NF-kB SEAP reporter activity” value ([2]; agonist: LPS (TLR4) 0.1 ug/mL) read?
Its value is 2.32.

What about the “NF-kB SEAP reporter activity” value [2, 4] of the same compound?
The value was 1.73.

And the “NF-kB SEAP reporter activity” value [2, 5]?
Its value is 0.767.

And the “NF-kB SEAP reporter activity” value [2, 6]?
The value was 2.09.

With `COc1cc2c(cc1-c1c(C)noc1C)ncc1[nH]c(=O)n(C(C)c3ccccn3)c12` (stereo not drawn) as the compound, how does the “NF-kB SEAP reporter activity” value [1, 9] read?
The value was 2.61.

And the “NF-kB SEAP reporter activity” value [1, 10]?
Its value is 2.46.

What does the source list for `Cc1noc(C)c1-c1ccc2[nH]c(=O)n3c2c1OCC3c1ccccn1` (stereo not drawn) (library stock concentration (final ~1000-fold dilution): 10 mM)?
NF-kB SEAP reporter activity ([2]; agonist: LPS (TLR4) 0.1 ug/mL): 1.61; NF-kB SEAP reporter activity [2, 4]: 1.67; NF-kB SEAP reporter activity [2, 5]: 0.501; NF-kB SEAP reporter activity [2, 6]: 1.34

How did the “NF-kB SEAP reporter activity” value ([3]; agonist: LPS (TLR4) 0.1 ug/mL) turn out when `COc1cc2c(cc1-c1c(C)noc1C)ncc1[nH]c(=O)n(C(C)c3ccccn3)c12` (stereo not drawn) (library stock concentration (final ~1000-fold dilution): 10 mM) was run?
The value was 4.87.

What about the “NF-kB SEAP reporter activity” value [3, 4] of the same compound?
The value was 2.55.

And the “NF-kB SEAP reporter activity” value [3, 5]?
The value was 0.529.

And the “NF-kB SEAP reporter activity” value [3, 6]?
Its value is 1.93.

Which “NF-kB SEAP reporter activity” value [1, 7] does the source give for `Cc1noc(C)c1-c1cnc2c(-c3ccc(C(=O)O)cc3)cn(C(C)c3ccccn3)c2c1` (stereo not drawn) here?
The value was 1.59.

What about the “NF-kB SEAP reporter activity” value [1, 8] of the same compound?
Its value is 2.29.

For `Cc1noc(C)c1-c1ccc2[nH]c(=O)n3c2c1OCC3c1ccccn1` (stereo not drawn), which “NF-kB SEAP reporter activity” value [1, 7] is on record?
The value was 1.5.

And the “NF-kB SEAP reporter activity” value [1, 8]?
The value was 2.28.

Which “NF-kB SEAP reporter activity” value [1, 7] does the source give for `C=CC(=O)N1CCC(C2CCNc3c(C(N)=O)c(-c4ccc(Oc5ccccc5)cc4)nn32)CC1` (stereo not drawn) here?
The value was 0.477.

What about the “NF-kB SEAP reporter activity” value [1, 8] of the same compound?
Its value is 0.541.

For `C=CC(=O)N1CCC(C2CCNc3c(C(N)=O)c(-c4ccc(Oc5ccccc5)cc4)nn32)CC1` (stereo not drawn) (library stock concentration (final ~1000-fold dilution): 10 mM), which “NF-kB SEAP reporter activity” value ([2]; agonist: LPS (TLR4) 0.1 ug/mL) is on record?
Its value is 0.708.

What about the “NF-kB SEAP reporter activity” value [2, 4] of the same compound?
The value was 0.413.

What about the “NF-kB SEAP reporter activity” value [2, 5] of the same compound?
Its value is 0.25.

And the “NF-kB SEAP reporter activity” value [2, 6]?
Its value is 0.279.

`Cn1c(=O)cc(C(=O)Nc2ccc3c(c2)OCCO3)c2ccccc21` was tested. Which “NF-kB SEAP reporter activity” value [1, 7] did it give?
Its value is 0.997.

What about the “NF-kB SEAP reporter activity” value [1, 8] of the same compound?
The value was 0.999.

With `Cn1c(=O)cc(C(=O)Nc2ccc3c(c2)OCCO3)c2ccccc21` (library stock concentration (final ~1000-fold dilution): 10 mM) as the compound, how does the “NF-kB SEAP reporter activity” value ([2]; agonist: LPS (TLR4) 0.1 ug/mL) read?
Its value is 0.989.

What about the “NF-kB SEAP reporter activity” value [2, 4] of the same compound?
Its value is 1.02.

And the “NF-kB SEAP reporter activity” value [2, 5]?
Its value is 0.995.

And the “NF-kB SEAP reporter activity” value [2, 6]?
The value was 1.07.

For `CC#CCn1c(N2CCCC(N)C2)nc2c1c(=O)n(Cc1nc(C)c3ccccc3n1)c(=O)n2C` (stereo not drawn), which “NF-kB SEAP reporter activity” value [1, 7] is on record?
The value was 0.851.

And the “NF-kB SEAP reporter activity” value [1, 8]?
Its value is 1.

How did the “NF-kB SEAP reporter activity” value ([2]; agonist: LPS (TLR4) 0.1 ug/mL) turn out when `CC#CCn1c(N2CCCC(N)C2)nc2c1c(=O)n(Cc1nc(C)c3ccccc3n1)c(=O)n2C` (stereo not drawn) (library stock concentration (final ~1000-fold dilution): 10 mM) was run?
Its value is 1.31.

And the “NF-kB SEAP reporter activity” value [2, 4]?
Its value is 0.823.

What about the “NF-kB SEAP reporter activity” value [2, 5] of the same compound?
Its value is 1.05.

And the “NF-kB SEAP reporter activity” value [2, 6]?
Its value is 1.17.

With `O=c1ccoc2cc(O)ccc12` as the compound, how does the “NF-kB SEAP reporter activity” value [1, 7] read?
Its value is 1.18.

What about the “NF-kB SEAP reporter activity” value [1, 8] of the same compound?
Its value is 1.15.

For `O=c1ccoc2cc(O)ccc12` (library stock concentration (final ~1000-fold dilution): 10 mM), which “NF-kB SEAP reporter activity” value ([2]; agonist: LPS (TLR4) 0.1 ug/mL) is on record?
Its value is 1.85.

What about the “NF-kB SEAP reporter activity” value [2, 4] of the same compound?
The value was 1.15.

What about the “NF-kB SEAP reporter activity” value [2, 5] of the same compound?
The value was 1.04.

What about the “NF-kB SEAP reporter activity” value [2, 6] of the same compound?
Its value is 0.865.

Which results are given for `CS(=O)(=O)CCNCc1ccc(-c2ccc3ncnc(Nc4ccc(OCc5cccc(F)c5)c(Cl)c4)c3c2)o1.Cc1ccc(S(=O)(=O)O)cc1.Cc1ccc(S(=O)(=O)O)cc1`?
NF-kB SEAP reporter activity [1, 7]: 1.68; NF-kB SEAP reporter activity [1, 8]: 1.56
